L3MBTL1 block – inhibitors of human L3MBTL1. AID 485360. Q9Y468. AlphaScreen L3MBTL1–H3K9me1 peptide binding. 0.66% of 230,000 active. Potency, µM (series often up to 57.1 µM), usual class: inhibitors; also: nearly all actives have a fitted effect of over 60% in size
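AlphaScreen proximity signal between nickel-chelate acceptor and streptavidin donor beads (final 10 ug/mL) reports binding of 50 nM L3MBTL1 to 75 nM biotin-H3 K9me1 peptide; complex incubated with compounds 30 min at room temperature; cefsulodin titration as control.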
BAZ2B inh – blocks human BAZ2B; AlphaScreen BAZ2B-H3K14Ac peptide displacement; Potency, µM (highest dose often 114 µM), hits mostly inhibitors; 4.4% of 360,000 active; AID 504333; also: nearly all actives have a fitted effect of over 60% in size
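BAZ2B 50 nM plus b-H3(5-23)K14Ac 50 nM, PBS pH 7.4/0.01% Tween-20, 30 min RT; compound added (max 110 uM), 30 min RT; streptavidin donor/Ni-chelate acceptor beads 10 ug/mL final, 20 min dark; AlphaScreen read.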
HP1b binding inh – inhibitors of HP1-beta chromodomain binding to methylated histone tails; 0.56% of 390,000 active; AlphaScreen HP1-beta / biotin-H3K9me3 peptide binding; AID 540317; Potency, µM (highest dose often 114 µM), usual class: inhibitors; also: nearly all actives have a fitted effect of over 70% in size
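Compound inhibition of the preformed complex between 50 nM HP1-beta and 50 nM biotinylated H3K9me3 peptide was read by AlphaScreen. Buffer was PBS pH 7.4 with 0.01% Tween-20. Incubations ran 30 min at room temperature, with 10 ug/mL donor/acceptor beads.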
G9a block – inhibitors of human histone lysine methyltransferase G9a. Q96KQ7. Potency, µM (top dose mostly 102 µM), actives largely listed as inhibitors. 8.8% of 350,000 active. AID 504332. G9a H3K9 monomethylation, AlphaScreen, 2 h; also: nearly all actives have a fitted effect of over 75% in size
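AlphaScreen read-out: biotin-H3K9 peptide (500 nM) methylation by 20 nM enzyme with 20 uM SAM, 2 h at room temperature after 15 min compound preincubation; anti-monomethyl H3K9 antibody plus donor/acceptor beads, 10 min dark.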
JMJD2A Tudor – blocks the human JMJD2A Tudor domain; Potency, µM (series often up to 114 µM), usual class: inhibitors; AID 504339; AlphaScreen JMJD2A-Tudor / H3K4me3 peptide binding; 4.4% of 390,000 active; also: nearly all actives have a fitted effect of over 50% in size
Target sequence (O75164 whole entry, looked up, the tested form may be a part): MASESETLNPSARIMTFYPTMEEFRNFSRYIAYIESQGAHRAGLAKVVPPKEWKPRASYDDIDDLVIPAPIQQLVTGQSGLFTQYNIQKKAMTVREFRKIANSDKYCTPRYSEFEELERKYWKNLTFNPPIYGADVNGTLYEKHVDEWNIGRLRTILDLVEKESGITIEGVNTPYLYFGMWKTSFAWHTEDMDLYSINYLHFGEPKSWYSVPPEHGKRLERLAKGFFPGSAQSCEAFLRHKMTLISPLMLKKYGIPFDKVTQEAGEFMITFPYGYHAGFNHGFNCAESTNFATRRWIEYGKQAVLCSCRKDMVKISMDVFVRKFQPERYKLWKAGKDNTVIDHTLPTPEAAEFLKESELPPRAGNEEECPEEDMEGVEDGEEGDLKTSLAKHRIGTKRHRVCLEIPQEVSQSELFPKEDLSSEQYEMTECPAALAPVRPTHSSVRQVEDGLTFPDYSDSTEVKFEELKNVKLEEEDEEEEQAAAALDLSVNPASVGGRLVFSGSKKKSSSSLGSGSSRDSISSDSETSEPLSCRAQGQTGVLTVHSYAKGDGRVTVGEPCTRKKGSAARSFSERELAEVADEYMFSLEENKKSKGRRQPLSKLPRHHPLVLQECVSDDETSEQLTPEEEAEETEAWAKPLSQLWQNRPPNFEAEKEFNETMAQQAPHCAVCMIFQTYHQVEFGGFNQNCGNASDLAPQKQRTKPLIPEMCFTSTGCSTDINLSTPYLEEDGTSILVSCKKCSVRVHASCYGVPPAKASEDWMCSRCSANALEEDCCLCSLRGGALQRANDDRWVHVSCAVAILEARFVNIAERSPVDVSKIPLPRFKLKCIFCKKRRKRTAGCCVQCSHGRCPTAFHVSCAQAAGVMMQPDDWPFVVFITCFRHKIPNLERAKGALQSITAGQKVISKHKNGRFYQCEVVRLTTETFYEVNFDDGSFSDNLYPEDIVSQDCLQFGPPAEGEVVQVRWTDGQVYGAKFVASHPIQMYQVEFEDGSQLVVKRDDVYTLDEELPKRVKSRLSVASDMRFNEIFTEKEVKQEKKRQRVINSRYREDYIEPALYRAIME
Sfp PPTase inh – inhibitors of Bacillus subtilis Sfp phosphopantetheinyl transferase. Q9F4F7. Biochemical Sfp PPTase activity, qHTS. Potency, µM, hits mostly inhibitors. 3.5% of 310,000 active;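 also: the enzyme is Sfp with the accession as filed and its product quenches rhodamine fluorescence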
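Reaction rates are the 30-min fluorescence difference (ex 525, em 598 nm) in wells containing 15 nM Sfp, 5 uM rhodamine-CoA and 12.5 uM BHQ-2-YbbR at pH 7.6 with 10 mM MgCl2.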
Of the large screens only hits and unclear results are named; the others gave an inactive call. Hits are enriched below; roughly 12% of the tested compounds scored in any of these assays. Calls follow the shape of the dose curve; as a rule, active = well fitted curve in the direction sought with a large enough effect; inconclusive = small, poorly fitted or top-dose-only effect, or another doubt; inactive = no such curve, though single readings can be large; an effect the other way counts as inactive or inconclusive.

CCC(C)C(N)C1=NC(C(=O)N[C@@H](CC(C)C)C(=O)N[C@H](CCC(=O)[O-])C(=O)N[C@H](C(=O)N[C@H]2CCCCNC(=O)[C@H](CC(N)=O)NC(=O)[C@@H](CC(=O)[O-])NC(=O)[C@H](Cc3cnc[nH]3)NC(=O)[C@@H](Cc3ccccc3)NC(=O)[C@H]([C@@H](C)CC)NC(=O)[C@@H](CCCN)NC2=O)[C@@H](C)CC)CS1.[Zn+2] (some centres not stated)	HP1b binding inh 13µM, JMJD2A Tudor 2.8µM (no result: L3MBTL1 block, BAZ2B inh, G9a block, Sfp PPTase inh)
CCOc1ccc(CNc2nc3ccccc3n2C)cc1	none (no result: G9a block)
O=C(OCc1ccc(Br)cc1)c1cnc(Cl)c(Cl)c1	JMJD2A Tudor 70.8µM (no result: L3MBTL1 block)
O=C(Nc1cc2c3c(c1)CC(=O)N3CCC2)c1ccc(Br)o1	G9a block inconclusive (no result: Sfp PPTase inh)
O=c1[nH]cc(C#Cc2ccccc2)c2ncncc12	none (no result: L3MBTL1 block, BAZ2B inh, G9a block, Sfp PPTase inh)
CCOc1ccc(CCNC(=O)COC(=O)/C=C/c2ccc(C)o2)cc1OCC	G9a block inconclusive, Sfp PPTase inh 56µM (no result: L3MBTL1 block)
CCOC(=O)C1CCCN(CCCc2ccccc2)C1 (configuration not stated)	none
O=C(CSc1ccc(Cl)cc1)NC(=O)NCc1ccco1	BAZ2B inh inconclusive (no result: L3MBTL1 block)
COc1cccc(-n2c(Cc3cc(=O)[nH]c(=O)[nH]3)nnc2SC(C)C)c1	G9a block 40µM (no result: L3MBTL1 block)
CC(C)(C)N1CSC(=S)N(Cc2ccccc2)C1	G9a block inconclusive
CCOC(=O)c1ccc(S(=O)(=O)Nc2cc(C(C)(C)C)no2)cc1	G9a block inconclusive, Sfp PPTase inh 79µM
CCOC1=C/C(=C/c2c(N)n3nc(-c4ccccc4)sc3nc2=O)C=CC1=O	BAZ2B inh 39.8µM, G9a block 39.8µM
Cc1nc(N=Nc2ccc(C(=O)O)cc2)c(COP(=O)(O)O)c(C=O)c1O	G9a block 39.8µM (no result: L3MBTL1 block, BAZ2B inh, HP1b binding inh, JMJD2A Tudor, Sfp PPTase inh)
Cc1cccc2c1NC(=O)/C2=C\C(=O)c1cccs1	G9a block inconclusive (no result: L3MBTL1 block)
CCCCNc1c(-c2ccc(OC)c(Sc3ccc(OC)cc3)c2)nc2cnccn12	JMJD2A Tudor inconclusive (no result: BAZ2B inh, G9a block, Sfp PPTase inh)
O=[N+]([O-])c1ccc2c(c1N1CCCCC1)=NC1(CCCCC1)[N+]=2[O-]	BAZ2B inh 35µM, HP1b binding inh 40µM, G9a block 50µM, JMJD2A Tudor inconclusive, Sfp PPTase inh 25µM
CCOC(=O)Cn1c(=O)oc2cc(S(=O)(=O)N3CCN(c4ccc(F)cc4)CC3)ccc21	none (no result: L3MBTL1 block, Sfp PPTase inh)
Cc1c(C(=O)NCc2c(F)cc(F)cc2F)oc2ccc(S(=O)(=O)N3CCOCC3)cc12	JMJD2A Tudor 22.4µM (no result: L3MBTL1 block)
Cc1ccc(S(=O)(=O)N2CCN(C(=O)Cc3ccc(S(=O)(=O)N4CCOCC4)s3)CC2)cc1	G9a block 79µM (no result: L3MBTL1 block)
CCN1CCN(c2oc(-c3ccccc3)nc2S(=O)(=O)c2ccc(C)cc2)CC1	BAZ2B inh 50.1µM, G9a block 39.8µM, JMJD2A Tudor inconclusive (no result: Sfp PPTase inh)
COc1ccc([C@@H]2CC(=O)c3c(O)cc(O[C@@H]4O[C@H](CO)[C@@H](O)[C@H](O)[C@H]4OC4O[C@@H](C)[C@H](O)[C@@H](O)[C@H]4O)cc3O2)cc1O (some centres not stated)	none (no result: L3MBTL1 block, BAZ2B inh, HP1b binding inh, G9a block, JMJD2A Tudor)
COc1cccc(NC(=O)CSCc2cc(=O)n3nc(C4CC4)sc3n2)c1	none (no result: L3MBTL1 block)
CC(=O)N1CCC2(CC1)CCN(c1cccc(-c3ccccc3)c1)CC2	none (no result: L3MBTL1 block, BAZ2B inh, HP1b binding inh, JMJD2A Tudor)
Cc1cc(C(=O)OCC(=O)Nc2ccc(F)cc2[N+](=O)[O-])c2ccccc2n1	none
COc1ccc(-c2cn3cccnc3n2)cc1NC(=O)Nc1cc(C)ccc1C	BAZ2B inh inconclusive, G9a block inconclusive (no result: Sfp PPTase inh)
Cc1[nH]c2ccccc2c1/C=N/Nc1nc(Nc2ccccc2)nc(N2CCOCC2)n1	BAZ2B inh 40µM, JMJD2A Tudor inconclusive (no result: G9a block)
COc1ccc(-c2oc(=O)c3cc(OC)c(OC)cc3c2C#CC2(O)CCCCC2)cc1	none (no result: BAZ2B inh, G9a block, Sfp PPTase inh)
Cc1ccc(C(=O)N/C(=C\c2cccs2)C(=O)N2CCN(C)CC2)cc1C	G9a block 70.8µM (no result: L3MBTL1 block)
C[N+]1(CC(=O)OCCCC2CCCCC2)CCCC1	HP1b binding inh inconclusive, G9a block 56.2µM, JMJD2A Tudor inconclusive
COc1ccc(CCNC(=O)C23CN(Cc4ccccc4)CC2C(c2cccc([N+](=O)[O-])c2)=NO3)cc1 (configuration not stated)	G9a block inconclusive, JMJD2A Tudor inconclusive
COCCN(C(=S)Nc1c(C)cccc1C)C(C)c1cccnc1 (configuration not stated)	none
O=S(=O)(Nc1ccc(N2CCOCC2)cc1)c1ccc2ccccc2c1	BAZ2B inh inconclusive, G9a block 40µM, JMJD2A Tudor inconclusive (no result: L3MBTL1 block)
CC(C)(C)NC(=O)C(c1ccco1)N(C(=O)c1ccc(CN2CCOCC2)o1)c1ccccc1 (configuration not stated)	G9a block 11µM
